Screening data as filed in PubChem BioAssay.
An excerpt weighted towards active compounds, which were near 2.3% of everything screened.
GoLoco inh red: RGS12 GoLoco-Gai1 interaction inhibition; P63096; Gai1:RGS12 GoLoco peptide FP, rhodamine, 10 min; Potency, µM (series often up to 61.6 µM), usual class: inhibitors; 0.44% of 230,000 active; active means well fitted inhibition curve with a large enough effect, not every such curve was filed as active; inactive means no such curve, though single readings can be large or run the other way; further: nearly all actives have a fitted effect of over 30% in size
Target sequence (P63096 whole entry, looked up): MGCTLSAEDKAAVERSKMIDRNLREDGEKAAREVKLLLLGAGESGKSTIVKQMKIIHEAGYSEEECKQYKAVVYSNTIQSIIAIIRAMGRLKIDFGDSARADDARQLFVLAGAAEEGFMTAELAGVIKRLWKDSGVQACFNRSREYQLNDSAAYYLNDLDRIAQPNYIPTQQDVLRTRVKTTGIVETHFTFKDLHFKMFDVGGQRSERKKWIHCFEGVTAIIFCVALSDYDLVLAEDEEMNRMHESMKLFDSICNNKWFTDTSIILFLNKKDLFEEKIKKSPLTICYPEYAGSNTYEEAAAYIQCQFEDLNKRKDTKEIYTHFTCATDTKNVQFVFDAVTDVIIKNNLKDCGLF
VDR inh: inhibitors of human vitamin D receptor. Potency, µM, usual class: inhibitors. VDR-SRC2-3 peptide fluorescence polarization, 2 h. 0.93% of 400,000 active. P11473
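Measured by FP: displacement of SRC2-3 coactivator peptide from VDR by library compounds, following a two-hour ambient incubation.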
HttQ103 aggreg: reduces HttQ103-GFP aggregates in PC12 cells; AID 1688; PC12 HttQ103-GFP aggregates, Acumen cytometry, 40 h; Potency, µM (highest dose often 46.1 µM), actives largely listed as inhibitors; 1.1% of 220,000 active; further: nearly all actives have a fitted effect of over 60% in size
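Using laser scanning cytometry, GFP-positive aggregates were counted after lysis of PC12 cells induced with 100 nM tebufenozide to express HTT exon 1 Q103–GFP. Compounds were tested in titration.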
JMJD2E inh: inhibitors of human JMJD2E histone demethylase | Potency, µM (series often up to 57.1 µM), most hits filed as inhibitors | B2RXH2 | 1.6% of 230,000 active | JMJD2E catalytic domain, FDH-coupled NADH fluorescence (FDH is formaldehyde dehydrogenase) | AID 2147; active means well fitted inhibition curve with a large enough effect, not every such curve was filed as active; inconclusive means small, poorly fitted or top-dose-only effect, or another doubt; inactive means no such curve, though single readings can be large or run the other way; further: nearly all actives have a fitted effect of over 50% in size
FBPA coupling cs: inhibits coupling enzyme system, counter-screen for aldolase hits; coupling enzyme system counterscreen, AmpLite Red fluorescence; activity change, negative = inhibition, % at 58.2 µM, hits read low; 0.67% of 290,000 active; AID 2472; in the data active means activity change below about -30%
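Compounds tested against the coupling enzymes alone at 57.5 uM final; readout was AmpLite Red fluorescence (525/598 nm) after 20 min at RT.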
HTT ATP protect: protects HTT-Q103 PC12 cells, measured by ATP | PC12 HTT-Q103 induced, cytoprotection, ATP luminescence, 40 h | Potency, µM (series often up to 56.4 µM), usual class: activators | 0.14% of 230,000 active; further: nearly all actives have a fitted effect of over 45% in size
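Huntington model: PC12 line, ecdysone-inducible HTTQ103 exon1–GFP, tebufenozide 100 nM. Test articles in a dose series. Endpoint luminescence from cellular ATP.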
Each line names hits and unclear results; the compound was inactive in the other large screens; ! = not confirmed by another sample. Unless noted, the call rests on the fitted dose curve; in most records, active means well fitted curve in the direction sought with a large enough effect; inconclusive means small, poorly fitted or top-dose-only effect, or another doubt; inactive means no such curve, though single readings can be large; an effect the other way counts as inactive or inconclusive.

CC(=O)[C@H]1[C@@H]2C(=O)N(c3cccc(Cl)c3)C(=O)[C@@H]2[C@H]2c3ccccc3C=CN21	JMJD2E inh inconclusive, FBPA coupling cs -36
COc1ccccc1N1CCN(C(=O)C2=CC=CN3CCS(=O)(=O)N=C23)CC1	none (no result: GoLoco inh red, HttQ103 aggreg, JMJD2E inh, FBPA coupling cs, HTT ATP protect)
Clc1ccc(Sc2oc(/C=N/n3cnnc3)cc2Br)cc1	none (no result: GoLoco inh red)
N#CC1=C(N)C2=CCCC[C@H]2[C@H](c2ccccc2)C1(C#N)C#N	VDR inh 79µM
CCOc1ccc(-c2cnc(NCc3cccc(Cl)c3)n2C)cc1	none (no result: GoLoco inh red, HttQ103 aggreg, JMJD2E inh, FBPA coupling cs, HTT ATP protect)
CCN1CCS/C1=C/C=C/C1=[N+](CC)CCS1	HttQ103 aggreg 0.5µM, JMJD2E inh 28µM
COc1ccc(S(=O)(=O)CCC(=O)O)cc1	HttQ103 aggreg 2.24µM
O=C(NCc1cccnc1)c1ccc(-c2ccc(Cl)cc2)o1	JMJD2E inh inconclusive
CCOc1ccc(S(=O)(=O)N(CC)CC)cc1NS(=O)(=O)c1ccc(F)c(F)c1F	VDR inh 71µM
CC(C)OC(=O)Cn1nc(C(c2ccccc2)c2ccccc2)oc1=O	none (no result: GoLoco inh red, HttQ103 aggreg, JMJD2E inh, HTT ATP protect)
CCN(CC)S(=O)(=O)c1cccc(C(=O)N/N=C(\C)c2ccc(O)cc2O)c1	HttQ103 aggreg 3.98µM, JMJD2E inh 25.1µM
Nc1sc2c(c1C(=O)NC1CC1)CCCC2	VDR inh 79.4µM (no result: GoLoco inh red, HttQ103 aggreg, JMJD2E inh, FBPA coupling cs, HTT ATP protect)
CCn1c(C)nc2cc(S(=O)(=O)C(F)(F)C(F)C(F)(F)F)ccc21 (stereo unspecified)	HttQ103 aggreg 7.08µM
CCc1ccc(-n2cnc3cc(C(=O)NCc4ccc(C)cc4)ccc32)cc1	none (no result: GoLoco inh red, HttQ103 aggreg, JMJD2E inh, FBPA coupling cs, HTT ATP protect)
Fc1ccccc1-c1csc(=Nc2cccnc2)n1CCCn1ccnc1	HttQ103 aggreg 35.5µM
CC(=O)Nc1ccc(NC(=O)C2CCC(N3C(=O)C4C5C=CC(C6CC56)C4C3=O)CC2)cc1 (stereo unspecified)	VDR inh 20µM (no result: GoLoco inh red, HttQ103 aggreg, JMJD2E inh, HTT ATP protect)
CC1(OC(=O)c2ccc(Cl)nc2)C(=O)C=C2C=C3CCCN3C=C2C1=O (stereo unspecified)	VDR inh inconclusive, JMJD2E inh 5.62µM
CC(C)C(OC(=O)CN1C(=O)c2ccccc2C1=O)C(=O)NC1CCCCC1 (stereo unspecified)	none (no result: GoLoco inh red, HttQ103 aggreg, JMJD2E inh, HTT ATP protect)
c1ccc(CN2CCC(Nc3ncnc4sccc34)CC2)cc1	HttQ103 aggreg 10µM
O=C(NCc1cccnc1)c1ccc(COc2ccc3c(c2)CCC3)o1	HttQ103 aggreg 8.9µM
O=C(NCc1cccc(C(F)(F)F)c1)C1CCC(=O)N(C2CCCCCC2)C1 (stereo unspecified)	none (no result: GoLoco inh red, HttQ103 aggreg, JMJD2E inh, HTT ATP protect)
CCOc1ccc(N2C(=O)Nc3ccccc3C2(O)C(=O)NCc2ccc(OC)cc2)cc1 (stereo unspecified)	HttQ103 aggreg 0.71µM
O=C(NC(NC(=S)Nc1ccccc1C(=O)O)C(Cl)(Cl)Cl)c1ccccc1 (stereo unspecified)	VDR inh 79.4µM, JMJD2E inh inconclusive
CC1=CC2C(=O)c3cccc(O)c3C(=O)C2C(O)=C1 (stereo unspecified)	VDR inh 25µM (no result: HttQ103 aggreg)
N=C1S/C(=C\c2cccc3ccccc23)C(=O)N1c1ccc(F)cc1	none
CC[C@@H]1OC(=O)[C@@H](C)[C@H](O[C@@H]2C[C@@](C)(OC)[C@@H](O)[C@H](C)O2)[C@H](C)[C@H](O[C@@H]2O[C@@H](C)C[C@@H](N(C)C)[C@H]2O)[C@@](C)(O)C[C@H](C)C(=O)[C@@H](C)[C@H](O)[C@@]1(C)O	none (no result: GoLoco inh red, VDR inh, HttQ103 aggreg, JMJD2E inh, FBPA coupling cs)
O=C(c1ccccc1)N1CCN(c2ccc(N3CCOCC3)nn2)CC1	none (no result: GoLoco inh red, HttQ103 aggreg, JMJD2E inh, FBPA coupling cs, HTT ATP protect)
O=C(Nc1cccc([N+](=O)[O-])c1)c1ccc2c(c1)C(=O)N(c1ccccn1)C2=O	none (no result: GoLoco inh red, HttQ103 aggreg, JMJD2E inh, HTT ATP protect)
Cc1cccc(NNC(=S)Nc2c(C)cccc2C)c1	VDR inh inconclusive (no result: GoLoco inh red, HttQ103 aggreg, JMJD2E inh, HTT ATP protect)
CCOC(=O)c1cnc2ccc(OCC)cc2c1N1CCN(C)CC1	FBPA coupling cs -39 (no result: GoLoco inh red)
C[C@@]12C(=O)OC(=O)[C@@]1(C)[C@H]1CC[C@@H]2O1	none (no result: GoLoco inh red, VDR inh, HttQ103 aggreg, JMJD2E inh, FBPA coupling cs)
CCOC(=O)c1cccc(NC(=O)CC2C(=O)N(c3ccc(Cl)cc3)C(=O)N2C2CCCC2)c1 (stereo unspecified)	none (no result: GoLoco inh red, HttQ103 aggreg, JMJD2E inh, FBPA coupling cs, HTT ATP protect)
O=C(COC(=O)/C=C/c1ccccc1[N+](=O)[O-])NC1CC1	VDR inh 71µM
COC(=O)c1cc(OC)c(OC)cc1NC(=O)C1CCC(=O)N1S(=O)(=O)c1ccc(C)cc1 (stereo unspecified)	HttQ103 aggreg 3.16µM, JMJD2E inh inconclusive
COc1cccc(-c2cc(C(F)(F)F)c(C#N)c(=O)[nH]2)c1	VDR inh 70.8µM, JMJD2E inh inconclusive (no result: HTT ATP protect)
